Laboratory results: PubChem BioAssay (Tox21)
Inconclusive results are not listed. Active and inactive are the calls of the source. Unless noted, calls follow the shape of the dose curve; as a rule, active = well fitted curve in the direction sought with a large enough effect in the repeat runs; inconclusive = weak or mixed curves; inactive = no such curve, though single readings can be large; an effect the other way counts as inactive or inconclusive.

Key:
[1] = qHTS assay to identify small molecule antagonists of the estrogen related receptor (ERR) signaling pathway from Tox21 library - cell viability counter screen (AID 1224834); also: nearly all actives have a fitted effect of over 30% in size; also: potency is read from the fitted curve at half-maximal effect
How it was run: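 In this quantitative HTS format, ERR cells receive compounds in DMSO and are incubated for 17.5 h at 37 C. Live-cell protease activity is then detected with CellTiter-Fluor.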

[2] = target: Luciferin 4-monooxygenase (Photinus pyralis) (UniProt P08659); test: qHTS assay to identify small molecule inhibitors of firefly luciferase (AID 1224835); also: series mostly up to about 120 µM; nearly all actives have a fitted effect of over 25% in size
Sequence of Luciferin 4-monooxygenase (Photinus pyralis) (P08659 whole entry, looked up): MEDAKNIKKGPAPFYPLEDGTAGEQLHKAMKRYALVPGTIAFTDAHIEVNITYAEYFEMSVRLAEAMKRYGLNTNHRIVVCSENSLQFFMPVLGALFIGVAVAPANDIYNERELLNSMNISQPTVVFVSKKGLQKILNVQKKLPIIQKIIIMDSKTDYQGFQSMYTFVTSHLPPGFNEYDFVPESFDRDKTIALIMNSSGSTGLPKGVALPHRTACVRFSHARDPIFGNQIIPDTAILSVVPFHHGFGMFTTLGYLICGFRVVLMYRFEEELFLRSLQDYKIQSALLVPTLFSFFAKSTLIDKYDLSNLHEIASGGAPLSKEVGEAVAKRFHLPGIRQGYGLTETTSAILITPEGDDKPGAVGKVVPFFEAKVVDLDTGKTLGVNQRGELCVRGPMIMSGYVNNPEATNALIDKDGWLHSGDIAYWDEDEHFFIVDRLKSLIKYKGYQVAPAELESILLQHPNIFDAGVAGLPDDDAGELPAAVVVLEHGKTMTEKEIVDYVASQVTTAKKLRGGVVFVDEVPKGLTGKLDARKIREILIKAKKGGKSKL
How it was run: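 Quantitative HTS format; KM concentrations of both substrates. Purified P. pyralis FLuc activity quantified from luminescence images.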

[3] = qHTS assay to identify small molecule agonists of the constitutive androstane receptor (CAR) signaling pathway - cell viability counter screen (AID 1224836); also: series mostly up to about 92 µM; nearly all actives have a fitted effect of over 45% in size
How it was run: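 23 h treatment, 37 C, 5% CO2. Cell line: HepG2 stably expressing hCAR with a CYP2B6-2.2kb construct. Co-treatment: PK11195, 0.75 uM final. Read-out: CellTiter-Fluor fluorescence intensity.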

[4] = qHTS assay to identify small molecule antagonists of the constitutive androstane receptor (CAR) signaling pathway - cell viability counter screen (AID 1224837); also: series mostly up to about 92 µM; nearly all actives have a fitted effect of over 45% in size
How it was run: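 In quantitative HTS format, compounds at 15 concentrations were applied to HepG2 cells double-transfected with hCAR and CYP2B6-2.2kb under 50 nM CITCO stimulation; live-cell protease activity was read after 23 hr via CellTiter-Fluor.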

[5] = target: Thyrotropin receptor (Homo sapiens) (UniProt P16473); test: qHTS assay to identify small molecule agonists of the thyroid stimulating hormone receptor (TSHR) signaling pathway (AID 1224843; calls by dose curve; also: nearly all actives have a fitted effect of over 45% in size; also: potency is read from the fitted curve at half-maximal effect)
Sequence of Thyrotropin receptor (Homo sapiens) (P16473 whole entry, looked up): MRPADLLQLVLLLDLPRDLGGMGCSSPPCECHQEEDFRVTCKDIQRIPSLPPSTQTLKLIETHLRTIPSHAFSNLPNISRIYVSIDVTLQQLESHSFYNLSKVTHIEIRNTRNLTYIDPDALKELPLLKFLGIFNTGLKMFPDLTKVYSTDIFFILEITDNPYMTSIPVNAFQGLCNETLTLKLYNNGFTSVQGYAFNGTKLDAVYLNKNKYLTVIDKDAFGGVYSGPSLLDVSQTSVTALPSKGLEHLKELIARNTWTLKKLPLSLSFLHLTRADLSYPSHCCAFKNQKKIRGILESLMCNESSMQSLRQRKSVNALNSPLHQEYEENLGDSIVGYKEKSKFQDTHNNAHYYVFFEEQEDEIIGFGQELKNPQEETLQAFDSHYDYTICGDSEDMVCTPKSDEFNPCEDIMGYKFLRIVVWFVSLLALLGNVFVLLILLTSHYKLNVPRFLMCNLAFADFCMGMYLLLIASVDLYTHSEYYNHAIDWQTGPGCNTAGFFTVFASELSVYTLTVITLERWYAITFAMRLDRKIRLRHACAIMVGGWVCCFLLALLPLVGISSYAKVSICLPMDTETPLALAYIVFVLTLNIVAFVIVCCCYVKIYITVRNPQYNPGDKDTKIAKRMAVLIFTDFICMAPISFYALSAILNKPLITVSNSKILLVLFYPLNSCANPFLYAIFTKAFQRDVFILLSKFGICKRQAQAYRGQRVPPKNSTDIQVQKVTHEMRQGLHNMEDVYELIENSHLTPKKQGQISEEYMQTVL
How it was run: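 Using 15 concentrations per compound in triplicate, cAMP production was monitored in TSHR-HEK293 cells after 30 min compound incubation at RT; HTRF reagents followed, with fluorescence intensity recorded after 1 h.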

[6] = target: Nuclear receptor subfamily 1 group I member 3 (Homo sapiens) (UniProt Q14994); test: qHTS assay to identify small molecule antagonists of the constitutive androstane receptor (CAR) signaling pathway (AID 1224838); also: nearly all actives have a fitted effect of over 40% in size
Sequence of Nuclear receptor subfamily 1 group I member 3 (Homo sapiens) (Q14994 whole entry, looked up): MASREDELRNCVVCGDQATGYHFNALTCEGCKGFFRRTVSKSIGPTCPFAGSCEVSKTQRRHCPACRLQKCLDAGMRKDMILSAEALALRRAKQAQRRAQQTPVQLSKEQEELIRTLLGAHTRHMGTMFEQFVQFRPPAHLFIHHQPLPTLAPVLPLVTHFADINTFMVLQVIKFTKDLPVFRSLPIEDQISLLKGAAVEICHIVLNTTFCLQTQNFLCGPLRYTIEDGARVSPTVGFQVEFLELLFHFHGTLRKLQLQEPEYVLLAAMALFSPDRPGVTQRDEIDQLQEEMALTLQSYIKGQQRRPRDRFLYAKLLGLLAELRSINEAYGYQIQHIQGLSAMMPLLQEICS
How it was run: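 CITCO-stimulated (50 nM final) HepG2 cells stably transfected with hCAR and CYP2B6-2.2kb luciferase were exposed to compounds at 15 concentrations for 24 h at 37 C/5% CO2. A luciferase reagent was added and luminescence recorded after 30 min.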

[7] = target: Nuclear receptor subfamily 1 group I member 3 (Homo sapiens) (UniProt Q14994); test: qHTS assay to identify small molecule agonists of the constitutive androstane receptor (CAR) signaling pathway (AID 1224839);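 also: HepG2 cells stably carrying human CAR and a CYP2B6 luciferase reporter; series mostly up to about 92 µM; nearly all actives have a fitted effect of over 15% in size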
How it was run: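 Compounds tested at 15 concentrations on HepG2 cells stably harbouring hCAR and CYP2B6-2.2kb reporter constructs, co-treated with PK11195 (0.75 uM final), 24 h at 37 C; luminescent reporter signal quantified.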

[8] = qHTS assay to identify small molecule antagonists of the estrogen related receptor signaling pathway with the pleiotropic PPARgamma coactivator (PGC) from Tox21 10K library (AID 1224841; call rule not given here; also: actives are mostly falling curves and most rising ones were filed inactive; nearly all actives have a fitted effect of over 50% in size; also: potency is read from the fitted curve at half-maximal effect)
How it was run: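 In the PGC/ERR line, DMSO solutions of test chemicals are pin-delivered to 2,000 cells/well six hours after dispensing. Following eighteen hours' incubation, One-Glo reagent is added and luminescence recorded.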

[9] = qHTS assay to identify small molecule agonists of the estrogen related receptor signaling pathway with the pleiotropic PPARgamma coactivator (PGC) from Tox21 10K library (AID 1224842); also: nearly all actives have a fitted effect of over 15% in size
How it was run: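 PGC/ERR reporter cells (NTP line) were seeded 2,000 per well, rested 6 h at 37 C/5% CO2, then pin-dosed with compounds in DMSO for 18 h at 37 C; luciferase read by One-Glo luminescence after 30 min at room temperature.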

[10] = qHTS assay to identify small molecule antagonists of the estrogen related receptor signaling pathway with the pleiotropic PPARgamma coactivator (PGC) from Tox21 10K library - cell viability counter screen (AID 1224840; active = well fitted cell-killing curve with a large enough effect in the repeat runs, not every such curve was filed as active; also: nearly all actives have a fitted effect of over 40% in size)
How it was run: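 Viability counter screen, PGC/ERR cells: 17.5 h compound exposure at 37 C, CellTiter-Fluor fluorescence endpoint.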
% is scaled to controls: 0 for no effect and ±100 for the full control effect.

O=C(CS)Nc1ccccc1
inactive: Potency [1] | Potency [2] | Potency [3] | Potency [4] | Potency [5]

COc1cc(C(=O)OCCCN2CCCN(CCCOC(=O)c3cc(OC)c(OC)c(OC)c3)CC2)cc(OC)c1OC
active: Potency [1] 23.7 µM
inactive: Potency [2] | Potency [3] | Potency [6] | Potency [7] | Potency [8] | Potency [9] | Potency [5]

C[N+](C)(C)CCOC(=O)CCC(=O)OCC[N+](C)(C)C
inactive: Potency [1] | Potency [2] | Potency [3] | Potency [4] | Potency [10] | Potency [5]

c1ccc(C(O[C@H]2CCCN(CCc3ccc4c(c3)OCO4)C2)c2ccccc2)cc1
inactive: Potency [1] | Potency [2] | Potency [3] | Potency [4] | Potency [10] | Potency [5]

O=C(O)c1ccccc1Cl
inactive: Potency [1] | Potency [2] | Potency [3] | Potency [4] | Potency [5]

C1CCCNCCC1
inactive: Potency [1] | Potency [2] | Potency [3] | Potency [4] | Potency [9] | Potency [5]
active: Potency [8] 4.32 µM

C[C@@H](c1ncncc1F)C(O)(Cn1cncn1)c1ccc(F)cc1F (stereo partly specified)
inactive: Potency [1] | Potency [2] | Potency [3] | Potency [4] | Potency [10] | Potency [8] | Potency [9] | Potency [5]

COC(C)OC
inactive: Potency [1] | Potency [2] | Potency [3] | Potency [4] | Potency [8] | Potency [9] | Potency [5]

Cc1cc(C(=O)O)ccc1[N+](=O)[O-]
inactive: Potency [1] | Potency [2] | Potency [3] | Potency [4] | Potency [10] | Potency [5]

c1ccc(-c2ccccn2)nc1
inactive: Potency [1] | Potency [2] | Potency [3] | Potency [4] | Potency [9] | Potency [5]

C/C=C(/C(=C/C)c1ccc(OC(C)=O)cc1)c1ccc(OC(C)=O)cc1
inactive: Potency [1] | Potency [2] | Potency [3] | Potency [4] | Potency [10] | Potency [5]

Cc1ccc(C(C)OC(=O)C2(C)CCC(C(=O)O)C2(C)C)cc1 (stereo unspecified)
inactive: Potency [1] | Potency [2] | Potency [3] | Potency [4] | Potency [10] | Potency [5]

Cc1[nH]c(C)c(Cl)c(=O)c1Cl
inactive: viability change, negative = cytotoxic [1] 0.386% [at 19 µM] | activity change, negative = inhibition [2] -1.3% [at 23.6 µM] | viability change, negative = cytotoxic [3] 3.99% [at 19 µM] | activity change, negative = cytotoxicity [4] 8.34% [at 19 µM] | viability change, negative = cytotoxic [10] 12.2% [at 19 µM] | activation [5] 2.76% [at 19 µM]

Cc1ccccc1S(=O)(=O)O
inactive: Potency [1] | Potency [2] | Potency [3] | Potency [4] | Potency [10] | Potency [5]

CN1CCN(C(c2ccccc2)c2ccccc2)CC1
inactive: Potency [1] | Potency [2] | Potency [3] | Potency [4] | Potency [10] | Potency [5]

Nc1c(CC(=O)O)cccc1C(=O)c1ccc(Br)cc1
inactive: Potency [1] | Potency [2] | Potency [3] | Potency [4] | Potency [10] | Potency [5]

CC(C)CC(=O)C1C(=O)c2ccccc2C1=O
active: Potency [1] 38.6 µM | Potency [8] 27.3 µM
inactive: Potency [2] | Potency [3] | Potency [6] | Potency [9] | Potency [5]

Cc1ccc(C(=O)Oc2ccc(C(O)CNC(C)(C)C)cc2OC(=O)c2ccc(C)cc2)cc1 (stereo unspecified)
active: Potency [5] 0.0473 µM
inactive: Potency [1] | Potency [2] | Potency [3] | Potency [4] | Potency [10]

CCCCC
inactive: Potency [1] | Potency [2] | Potency [3] | Potency [4] | Potency [10] | Potency [5]

NC(=O)C(c1ccccc1)(c1ccccc1)[C@@H]1CCN(CCc2ccc3c(c2)CCO3)C1
inactive: Potency [1] | Potency [2] | Potency [3] | Potency [4] | Potency [10] | Potency [9] | Potency [5]

O=C(O)c1ccco1
inactive: Potency [1] | Potency [2] | Potency [3] | Potency [4] | Potency [10] | Potency [5]

CC/C=C\CCOC(=O)CC
inactive: Potency [1] | Potency [2] | Potency [3] | Potency [4] | Potency [10] | Potency [5]

NCC(=O)CCC(=O)O
inactive: Potency [1] | Potency [2] | Potency [3] | Potency [4] | Potency [10] | Potency [5]

CC(C)(C)OCC1CO1 (stereo unspecified)
inactive: Potency [1] | Potency [2] | Potency [3] | Potency [4] | Potency [10] | Potency [5]

CC[N+](C)(CC)CCOC(=O)C(O)(c1ccccc1)C1CCCCC1 (stereo unspecified)
inactive: Potency [1] | Potency [2] | Potency [3] | Potency [4] | Potency [10] | Potency [9] | Potency [5]

CCCCCC[C@@H](O)C/C=C\CCCCCCCC(=O)OC
inactive: Potency [1] | Potency [2] | Potency [3] | Potency [4] | Potency [10] | Potency [8] | Potency [9] | Potency [5]

O=P(O)(OCc1ccccc1)OCc1ccccc1
inactive: Potency [1] | Potency [2] | Potency [3] | Potency [4] | Potency [10] | Potency [5]
